Records with an inconclusive call do not appear. A call without a number means that no potency is given here. Calls of active or inactive are those of the source. Calls follow the shape of the dose curve; as a rule, active = well fitted inhibition curve with a large enough effect; inconclusive = small, poorly fitted or top-dose-only effect; inactive = no such curve, though single readings can be large or run the other way.
The compounds below were run on Zika virus NS2B-NS3 protease (linked construct) (assay: Primary screen NINDS Rhodamine qHTS for Zika virus inhibitors (AID 1347160; also: nearly all actives have a fitted effect of over 55% in size)). Settings: purified NS2B-NS3 protease, Rhodamine110 substrate fluorescence; series mostly up to 33.1 µM.
In short: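 Single-chain NS2B-NS3 protease, 25 nM, pH 8.0; compounds preincubated 15 min. Activity: Rhodamine110 release from 1.5 microM substrate over 15 min, room temperature, data fitted to 4-parameter Hill.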

Q: How did the Potency turn out when `C[C@@H](NC(=O)c1cc(C(=O)N[C@@H](Cc2ccccc2)[C@H](O)CNC2CC2)cc(N(C)S(C)(=O)=O)c1)c1ccccc1` was run?
A: The Potency was “inactive”.

Q: For `C/C=C/C=C/C=C/C(=O)O[C@@H]1C=C(CO)[C@](O)(CO)[C@@]2(C)CCCC(C)(C)[C@H]12`, which Potency is on record?
A: Its Potency is “inactive”.

Q: For `CC(C)CC(=O)OC[C@@]1(O)C[C@@]23CC[C@H]4[C@@](C)(CCC[C@@]4(C)C(=O)O)[C@@H]2CC[C@@H]1C3`, which Potency is on record?
A: Its Potency is “inactive”.

Q: With `CC1=C(CCC(C)O[C@@H]2O[C@H](CO)[C@@H](O)[C@H](O)[C@H]2O)C(C)(C)CC(O)C1` (stereo partly specified) as the compound, how does the Potency read?
A: Its Potency is “inactive”.

Q: `CCC(C)C(=O)O[C@H]1C[C@](C)(O)[C@]23OC(C)(C)[C@H](C[C@H](OC(=O)c4ccccc4)[C@]2(COC(C)=O)[C@H]1OC(=O)C(C)CC)[C@H]3OC(C)=O` (stereo partly specified) was tested. Which Potency did it give?
A: Its Potency is “inactive”.

Q: For `CC[C@H](NC(=O)c1c(O)c(-c2ccccc2)nc2ccccc12)c1ccccc1`, which Potency is on record?
A: The Potency was “inactive”.
